Reference: PubChem BioAssay (Tox21)
The source made the active and inactive calls. The call rests on the fitted dose curve.

target: Acetylcholinesterase (Homo sapiens) (UniProt P22303); test: Acetylcholinesterase (AChE) small molecule antagonists: enzyme-based qHTS assay with human liver microsomes (AID 1347399); conditions: Potency: qHTS inhibition; outcome: qHTS inhibition; series mostly up to 115 µM; activity change, negative = inhibition: at the top concentration; further: nearly all actives have a fitted effect of over 60% in size
Summary of the method: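 Recombinant human AChE (50 mU/mL in the enzyme mix) and human liver microsomes (0.25 mg/mL final) were preincubated with compound and NADPH (0.25 mg/mL final) for 30 min at 37 C. Acetylthiocholine/DTNB was then added; thiocholine was read colorimetrically after 10 min at room temperature.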
On the % scale 0 is the no-effect control and ±100 the full control effect.

Chain of Acetylcholinesterase (Homo sapiens) (P22303 whole entry, looked up): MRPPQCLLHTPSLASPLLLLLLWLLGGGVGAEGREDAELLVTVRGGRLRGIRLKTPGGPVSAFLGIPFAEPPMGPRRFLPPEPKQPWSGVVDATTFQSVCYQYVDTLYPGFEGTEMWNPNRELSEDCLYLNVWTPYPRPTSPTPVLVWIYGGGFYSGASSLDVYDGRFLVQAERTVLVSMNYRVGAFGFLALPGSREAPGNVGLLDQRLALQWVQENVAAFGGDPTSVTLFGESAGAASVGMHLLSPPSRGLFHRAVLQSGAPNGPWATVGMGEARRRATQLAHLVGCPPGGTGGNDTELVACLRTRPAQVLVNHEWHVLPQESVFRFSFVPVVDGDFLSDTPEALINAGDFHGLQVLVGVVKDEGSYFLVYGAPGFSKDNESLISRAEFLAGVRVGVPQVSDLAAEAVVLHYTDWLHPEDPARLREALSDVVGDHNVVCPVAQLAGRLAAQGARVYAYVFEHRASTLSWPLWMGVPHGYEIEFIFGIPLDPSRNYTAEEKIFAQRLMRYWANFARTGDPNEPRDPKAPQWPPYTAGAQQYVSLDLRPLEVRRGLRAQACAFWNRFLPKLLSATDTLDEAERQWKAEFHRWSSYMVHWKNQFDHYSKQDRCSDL

SMILES | Potency | activity change, negative = inhibition
O=C1CCCC1 | inactive | 
Cc1nc(C2CCCCC2)c(-c2ccc(S(N)(=O)=O)c(F)c2)o1 |  | 1.18% [at 53 µM] (inactive)
CN(C)C(=O)CNC(=O)Cc1ccccc1 |  | -1.08% [at 53 µM] (inactive)
NS(=O)(=O)O | inactive | 
CCCCCCC(C)(C)S | inactive | 
CC(C)NCC(O)COc1ccc(COCCOC(C)C)cc1 (centres undefined) |  | -1.34% [at 53 µM] (inactive)
COC(c1ccccc1)(c1ccccc1)[C@H](Oc1nc(C)cc(C)n1)C(=O)O |  | 3.31% [at 53 µM] (inactive)
CCCCCCCO | inactive | 
CNC(=O)NC |  | 0.341% (inactive)
CC1(C)O[C@@H]2C[C@H]3[C@@H]4C[C@H](F)C5=CC(=O)C=C[C@]5(C)[C@@]4(F)[C@@H](O)C[C@]3(C)[C@]2(C(=O)CO)O1 | inactive | 
NC(=O)N/N=C/c1ccc([N+](=O)[O-])o1 | inactive | 
C[C@H](CCC(=O)O)[C@H]1CC[C@H]2[C@@H]3[C@H](O)C[C@@H]4C[C@H](O)CC[C@]4(C)[C@H]3CC[C@]12C |  | -2.53% (inactive)
CCCCCCCCNC |  | -1.87% (inactive)
OCCc1ccccc1 | inactive | 
CC(=O)CC(=O)Nc1ccccc1 | inactive | 
OCc1ccccc1 | inactive | 
O[C@@H]1CO[C@H]2[C@@H]1OC[C@@H]2O |  | -0.443% [at 53 µM] (inactive)
OCCN1C[C@H](O)[C@@H](O)[C@H](O)[C@H]1CO |  | -0.084% [at 53 µM] (inactive)
NNS(=O)(=O)c1ccc(Oc2ccc(S(=O)(=O)NN)cc2)cc1 |  | -2.21% (inactive)
Cc1ccc(C=O)cc1 |  | 0.499% [at 53 µM] (inactive)
CCCC[O][Al]([O]CCCC)[O]CCCC |  | 1.43% (inactive)
CN1Cc2c(N)cccc2C(c2ccccc2)C1 (centres undefined) | inactive | 
Oc1cc(O)c2c(c1)O[C@H](c1ccc(O)c(O)c1)[C@H](O)C2 |  | -2.1% [at 53 µM] (inactive)
CN(C)C(=O)NC1(c2ccccc2)CCN(CCC[C@]2(c3ccc(Cl)c(Cl)c3)CCCN(C(=O)c3ccccc3)C2)CC1 |  | 4.25% [at 23.6 µM] (inactive)
